Experimental data taken from PubChem BioAssay (NCATS).
“And” between values parts separate entries of the source, which are not always exact repeats. Equal values may be shown once. Inconclusive results are not listed. Some structures have more than one record in an assay (separate samples or runs), and their calls can disagree. The source made the active and inactive calls. The call rests on the fitted dose curve; in most records, active means well fitted curve in the direction sought with a large enough effect; inconclusive means small, poorly fitted or top-dose-only effect, or another doubt; inactive means no such curve, though single readings can be large; an effect the other way counts as inactive or inconclusive.

Legend:
[1] = Viability qHTS for spleen associated tyrosine kinase inhibitor (SYKi) naive MV4-11 cells (AID 1963823); further: nearly all actives have a fitted effect of over 40% in size
Method in brief: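 In this viability screen, compounds acted on SYK inhibitor naive MV4-11 cells for three days (72 hr, 37 C). Remaining viable cells were measured by CellTiter-Glo luminescence following a 10 min room-temperature development.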

[2] = Viability qHTS for spleen associated tyrosine kinase inhibitor (SYKi) drug resistant MV4-11 cells (AID 1963824); further: nearly all actives have a fitted effect of over 35% in size
Method in brief: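 CellTiter-Glo luminescence, read 10 min after reagent addition, reports viability after a 72 hr compound exposure. Cells are an MV4-11 line made resistant to SYK inhibition, seeded at 500 per well onto compound-containing plates.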

[3] = Cellular viability qHTS for adrenocortical cancer (ACC) cell line NCI-H295R (AID 1963990); further: nearly all actives have a fitted effect of over 60% in size
Method in brief: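 Adrenocortical carcinoma cells, suspended at 300 000 cells/mL in serum-free DMEM plus ITS, rested overnight before pin transfer of compound. After two days' incubation, ATP-dependent luminescence was recorded and curve-fitted.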
Potency means the concentration at half of the fitted maximal effect.

SMILES	Potency [1]	Potency [2]	Potency [3]
Cc1sc2c(c1C)C(c1ccc(Cl)cc1)=N[C@@H](CC(=O)Nc1ccc(OCCOCCOCCOCCNc3cccc4c3C(=O)N(C3CCC(=O)NC3=O)C4=O)cc1)c1nnc(C)n1-2 (stereo partly drawn)	inactive	0.0166 µM (active)	3.98 µM (active)
N=C1CCCN1Cc1[nH]c(=O)[nH]c(=O)c1Cl	inactive	inactive	inactive
CCNC(=O)C#Cc1ccc2c(C(=Nc3ccc(CN(C)C)cc3)c3ccccc3)c(O)[nH]c2c1	0.0126 µM (active)	0.0317 µM (active)	2.85 µM (active)
COc1ccccc1C(=O)Nc1cc2c(cc1N1CCNC[C@H]1C)n(C)c(=O)n2C	5.9 µM (active)	11.8 µM (active)	inactive
C=CC(=O)N1CC(N2CCN(C(=O)CNc3cc(C4(C)CC4)c(Cl)cc3O)CC2)C1	18.6 µM (active)	16.6 µM (active)	15.8 µM (active)
O=C(/C=C/c1ccc2ccc(C(F)(F)F)cc2n1)c1ccncc1	0.934 µM (active)	0.934 µM (active)	4.47 µM (active)
C[C@H](CCC(=O)O)[C@H]1CC[C@H]2[C@@H]3C(=O)C[C@@H]4CC(=O)CC[C@]4(C)[C@H]3CC(=O)[C@]12C	inactive	inactive	inactive
COc1cccc(Nc2ncnn3ccc(CN4CC[C@@H](N)[C@H](O)C4)c23)c1	0.0411 µM (active)	0.184 µM (active)	inactive
COC(=O)C1=C(C)NC(C)=C(C(=O)OC)C1c1ccccc1[N+](=O)[O-]	13.3 µM (active)	11.9 µM (active)	9.2 µM (active)
COC(=O)C1=C(C)NC(C)=C(C(=O)O[C@@H]2CCCN(Cc3ccccc3)C2)[C@@H]1c1cccc([N+](=O)[O-])c1	21.1 µM (active) and 13 µM (active)	15 µM (active) and 13 µM (active)	23.1 µM (active)
CC(C)NCCCC1(C(N)=O)c2ccccc2-c2ccccc21	inactive	inactive	inactive
CN(C)CCNC(=O)NC[C@H]1CC[C@@H]2[C@H](O1)c1cc(C(F)(F)F)ccc1N[C@H]2c1ccccc1	0.148 µM (active)	0.132 µM (active)	0.891 µM (active)
COc1ccc(Cc2cnc(N)nc2N)cc1OC	inactive	inactive	inactive
CC(C)Oc1ccc(-c2nc(-c3cccc4c3CC[C@@H]4NCCO)no2)cc1C#N	11.8 µM (active)	11.8 µM (active)	28.2 µM (active)
CNC(=O)Cn1cc(-c2ccc3c(c2)C(F)CC32NC(=O)N(CC(=O)N(Cc3ccc(F)cc3)C(C)C(F)(F)F)C2=O)cn1 (stereo not drawn)	0.0417 µM (active)	0.166 µM (active)	inactive
O=C1CCCc2c(O)cccc21	inactive	inactive	inactive
CCC(=O)NC[C@H](Cc1ccc(OCCc2nc(-c3ccccc3)oc2C)cc1)N/C(C)=C\C(=O)c1ccc(C(F)(F)F)cc1	16.6 µM (active)	11.8 µM (active)	inactive
C[C@H](NC(=O)/C(C#N)=C/c1cccc(Br)n1)c1ccccc1	3.72 µM (active)	2.95 µM (active)	28.2 µM (active)
O=C(/C=C/c1cccc(S(=O)(=O)Nc2ccccc2)c1)NO	563 nM (active) and 417 nM (active)	282 nM (active) and 332 nM (active)	2.51 µM (active)
Nc1ccc(O)c([N+](=O)[O-])c1	inactive	0.0611 µM (active)	inactive
Cc1ccc(-n2c(C)cc(-c3nnc4n3CCCCC4)c2C)cc1	8.33 µM (active)	8.33 µM (active)	inactive
Cc1ccc(-c2ccc3c(ccc4sc5c(c43)NC[C@@H](C)NC5=O)n2)cn1	2.59 µM (active)	2.91 µM (active)	28.2 µM (active)
CC(C)(C)Sc1c(CC(C)(C)C(=O)O)n(Cc2ccc(Cl)cc2)c2ccc(OCc3ccc4ccccc4n3)cc12	inactive and 16.6 µM (active)	inactive and 11.8 µM (active)	inactive
Oc1ccc(CCNCCCCCCNCCc2ccccc2)cc1O	26.6 µM (active)	21.1 µM (active)	16.4 µM (active)
Cc1onc(-c2c(Cl)cccc2Cl)c1C(=O)N[C@@H]1C(=O)N2[C@@H]1SC(C)(C)[C@@H]2C(=O)O	inactive	inactive	inactive
O=c1[nH]sc2cc(Cl)ccc12	inactive	inactive	3.26 µM (active)
